In PMC4336329 (PLoS ONE, 2015):
Among all 310,000 compounds or so, about 14,000 (4.5%) showed an effect of 50% or more. The effect is printed as a negative number. Shown is part of a subset that was picked to be rich in strong results.

molecular target: human ether-à-go-go-related gene (hERG) potassium channel (human, UniProt Q12809); assay: primary screen, population patch clamp on CHO cells stably expressing hERG; higher = less effect of the substance
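Also: peak tail current of the secondary pulse compared with the same well before compound.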

human ether-à-go-go-related gene (hERG) potassium channel, sequence (Q12809 whole entry, looked up): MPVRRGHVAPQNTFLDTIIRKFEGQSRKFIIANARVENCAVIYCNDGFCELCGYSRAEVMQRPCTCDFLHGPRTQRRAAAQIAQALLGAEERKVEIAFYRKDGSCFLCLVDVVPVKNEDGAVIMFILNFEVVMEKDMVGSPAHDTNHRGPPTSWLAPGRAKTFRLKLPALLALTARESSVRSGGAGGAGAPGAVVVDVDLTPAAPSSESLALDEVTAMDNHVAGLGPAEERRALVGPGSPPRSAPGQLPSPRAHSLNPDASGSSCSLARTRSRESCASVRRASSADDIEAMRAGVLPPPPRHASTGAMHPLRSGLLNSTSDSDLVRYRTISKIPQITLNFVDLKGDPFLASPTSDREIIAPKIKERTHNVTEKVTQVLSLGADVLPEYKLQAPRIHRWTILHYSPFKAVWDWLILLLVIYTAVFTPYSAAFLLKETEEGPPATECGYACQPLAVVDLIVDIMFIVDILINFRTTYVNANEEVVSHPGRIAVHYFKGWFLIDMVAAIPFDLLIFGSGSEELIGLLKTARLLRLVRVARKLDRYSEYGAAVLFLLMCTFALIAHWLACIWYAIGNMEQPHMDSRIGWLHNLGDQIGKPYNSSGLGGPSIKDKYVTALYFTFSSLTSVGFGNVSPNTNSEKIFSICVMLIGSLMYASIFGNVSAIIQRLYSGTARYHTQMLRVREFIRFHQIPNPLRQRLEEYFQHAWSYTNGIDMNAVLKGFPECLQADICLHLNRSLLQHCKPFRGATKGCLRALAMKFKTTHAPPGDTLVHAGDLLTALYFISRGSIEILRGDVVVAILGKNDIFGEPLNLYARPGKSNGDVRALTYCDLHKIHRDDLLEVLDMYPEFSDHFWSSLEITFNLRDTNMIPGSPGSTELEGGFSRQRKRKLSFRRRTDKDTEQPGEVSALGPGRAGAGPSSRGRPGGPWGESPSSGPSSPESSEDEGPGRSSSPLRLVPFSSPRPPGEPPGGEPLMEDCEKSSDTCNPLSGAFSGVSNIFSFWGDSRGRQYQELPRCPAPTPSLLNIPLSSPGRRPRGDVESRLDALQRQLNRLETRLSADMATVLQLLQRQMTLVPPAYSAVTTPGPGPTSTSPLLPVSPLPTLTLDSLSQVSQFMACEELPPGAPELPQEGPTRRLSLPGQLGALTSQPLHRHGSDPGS

Structure (SMILES) | hERG current change (%, negative = inhibition) at 10uM [%]
O=C(COC(=O)CC1SC(N2CCCC2)=NC1=O)Nc1c(F)c(F)c(F)c(F)c1F (stereo not shown) | -12.6
CCN1/C(=C\C(C)=O)Sc2ccc(OC)cc21 | 13.9
CNC(=S)N1CCN(CCN=Cc2c(O)n(-c3ccc(C)cc3)c(=S)[nH]c2=O)CC1 | 21.2
Cn1c(CNC(=O)CNC(=O)Cc2ccc(Cl)cc2)cc(=O)n(C)c1=O | 18.9
CCN(CC)CCCNC(=O)Cn1ncc2c(=O)oc3ccc(C)cc3c21 | -7.17
CCOc1ccccc1/C=C/c1onc(C)c1S(=O)(=O)N1CCC(C(=O)N(CC)CC)CC1 | -3.33
CCOC(=O)c1cc(-c2ccccc2)sc1NC(=O)C(C)C | 13.8
COc1ccccc1C(CNC(=O)c1ccc(NS(=O)(=O)c2ccc(F)c(C)c2)cc1)N(C)C (stereo not shown) | -24.4
NNC(=O)c1ccc(COc2ccc3c(c2)CCC3)o1 | 0.852
CC(=O)N1CCN(CC(O)COc2ccc(OCc3ccccc3)cc2)CC1 (stereo not shown) | -17.7
Cc1ccc(S(=O)(=O)N2CCN(CC(=O)N(CC(C)C)c3c(N)n(CC(C)C)c(=O)[nH]c3=O)CC2)c(C)c1 | 12.7
C/C(=N/NC(=O)CN1CCN(S(=O)(=O)c2ccc(C)cc2)CC1)c1cccc(O)c1 | -15
O=S(=O)(Nc1cc(F)ccc1F)c1cccc2nonc12 | -83.6
Cc1cc(C)c(OCC(O)CN2CCN(c3ccccn3)CC2)c(C)c1.Cl (stereo not shown) | -58.3
O=C(O)/C=C/c1cccc(NC(=O)c2ccccc2)c1 | 9.14
CCOC(=O)N1CCC(NC(=O)c2cc(S(=O)(=O)N3CCC4(CC3)OCCO4)ccc2F)CC1 | -6.9
CCOC(=O)C1CCN(/C=C2/C(=O)NC(=S)N(c3cccc(OC)c3)C2=O)CC1 | 19.4
COc1ccc(-c2nc(C(=O)NCCCN3CCOCC3)cc3c2[nH]c2ccccc23)cc1OC | -72.2
C=CCNc1nnc(Cc2ccc(C(C)C)cc2)c(=O)[nH]1 | -0.924
Cn1cc(CN2CCC(Oc3ccc(C(=O)N4CCCCC4)cc3)CC2)cn1 | 8.81
C1CCN(c2nc(N3CCCCC3)nc(N3CCNCC3)n2)CC1 | -7.81
CSc1ncc(Cl)c(C(=O)Nc2cc(C)ccc2C)n1 | 16.1
CCC1(C)NC(=O)N(CC(=O)N2CCC(Cc3ccccc3)CC2)C1=O (stereo not shown) | 3.65

Structure (SMILES) | hERG current change (%, negative = inhibition) at 10uM [%]
OC(COc1ccc(OCC(O)CN2CCCCC2)cc1)CN1CCCCC1 (stereo not shown) | 15.9
Cc1ccc(C)c(S(=O)(=O)N2CCN(C(=O)c3ccc(OCc4c(C)noc4C)cc3)CC2)c1 | -21.9
Cc1ccc(-c2noc(CCC(=O)NCC3CCCO3)n2)cc1 (stereo not shown) | 2
CC(C)NC(=S)N1CCN(C/C=C/c2ccccc2)CC1 | -15.5
O=C(COc1ccc2c3c(c(=O)oc2c1)CCC3)N1CCN(c2ccccc2)CC1 | -12.6
CCCOC(=O)c1ccc(Nc2nc(C)cc(=O)[nH]2)cc1 | 3.46
Cn1c(C(=O)NC2CC2)cc(=O)n(C)c1=O | -8
COc1ccc(N2CCN(c3nc(NCCO)nc(N4CCOCC4)n3)CC2)cc1 | -1.07
CCOC(=O)C(NC(=O)C1CCCN1C(=O)OCc1ccccc1)C(=O)OCC (stereo not shown) | -0.938
O=C(Nc1nnc(-c2ccc(F)cc2)o1)c1ccc(S(=O)(=O)N2CCOCC2)cc1 | -6.82
CC(=O)Nc1cccc(NC(=O)CSc2nccn2Cc2ccc(F)cc2)c1 | 0.742
CCc1nnc(NC(=O)CN2C(=O)c3ccccc3S2(=O)=O)s1 | 10.7
CCOC(=O)c1ccc(NC(=O)c2ccccc2C)cc1 | -21.2
COc1cccc(-n2c(-c3ccco3)nc3nc4ccccc4nc32)c1 | 18.4
C=CCNC(=O)c1onc(CSc2ccc(F)c(F)c2)c1C(=O)O | 22.4
CN(C(=O)c1cc(COc2ccc(F)c(F)c2)on1)C1CCOC1 (stereo not shown) | -13.1
NC(=O)c1ccsc1NC(=O)c1cccs1 | -13.6
O=C(NCc1ccccc1)/C(=C/c1cccc([N+](=O)[O-])c1)NC(=O)c1ccco1 | -61.2
Cc1ccc(S(=O)(=O)N2CCC(CN3C(=O)c4cccc5cccc(c45)C3=O)CC2)cc1 | 11.3
CC(C)C(c1nnnn1Cc1ccco1)N1CCN(C2CCCC2)CC1.Cl (stereo not shown) | -3.68
Cc1onc(-c2ccccc2)c1C(=O)NCc1ccccc1F | 7.62
CC1(c2ccccc2)NC(=O)N(Cc2ccc([N+](=O)[O-])cc2)C1=O (stereo not shown) | -31
Cc1cc(C)c2c(CN3CCN(Cc4ccc5c(c4)OCO5)CC3)cc(=O)oc2c1C | -45.8

Structure (SMILES) | hERG current change (%, negative = inhibition) at 10uM [%]
Cc1ccc2c(C(=O)CN3CCC(C(N)=O)CC3)c(C)[nH]c2c1 | 5.21
CN(C)S(=O)(=O)c1cccc(NC(=O)CSc2nc3ccccc3[nH]2)c1 | -22.2
CCOC(=O)C1C(c2ccc(O)cc2)NC(=O)NC1(O)C(F)(F)F (stereo not shown) | 2.48
CCCCCCCN1C/C=C\C(c2ccc(OC)cc2)N(Cc2ccc(F)cc2)C(=O)[C@H]1Cc1ccccc1 (stereo partly shown) | 8.55
CCOC(=O)c1cnc2c(OC)cccc2c1NCc1cccnc1 | -72.2
O=C(Nc1ccc(C(=O)O)cc1)/C(=C\c1ccc([N+](=O)[O-])cc1)NC(=O)c1ccc(Br)cc1 | 7.58
CCc1ccc(NC(=O)COC(=O)CCCC2=NS(=O)(=O)c3ccccc3N2)cc1 | -1.3
Cc1cc(NC(=O)CSc2nnc(-c3ccncc3)n2C)n(-c2ccccc2)n1 | -21.9
Nn1c(SCC(=O)N2CCN(S(=O)(=O)c3ccc(Cl)cc3)CC2)nnc1-c1cccs1 | -52.1
O=C(O)Cc1ccc(NC(=O)c2cnccn2)cc1 | 26.1
CC(=O)N/C(=C/c1ccc2c(c1)OCO2)C(=O)O | -2.32
O=CN1CCN(C(=O)Cc2ccc([N+](=O)[O-])cc2)CC1 | -25.6
COc1ccc2cc(CN(CC3CCCO3)S(=O)(=O)c3ccccc3Cl)c(=O)[nH]c2c1 (stereo not shown) | -36.7
O=C(CN1CCN(S(=O)(=O)c2ccc(F)cc2)CC1)Nc1ccc2c(c1)OCO2 | -40.6
CCOC(=O)c1c(NC(=O)CNC2CCCCC2)sc(C)c1C | 10.3
Cc1cc(N2CCc3ccccc32)n2ncnc2n1 | -0.558
COC(=O)Cc1[nH]n(-c2nc3ccccc3s2)c(=O)c1C(C)=Nc1ccc(C)cc1 | 5.94
CCOC(=O)Cn1c(=N)n(CCOc2ccc(OC)cc2)c2ccccc21.Cl | -56.4
Cc1cc(C(=O)NNC(=O)c2ccccc2[N+](=O)[O-])c(C)o1 | 11.2
CCNC(=S)N(CCc1ccccc1C)Cc1cc2cc(OC)c(OC)cc2[nH]c1=O | -22.3
CC(C)c1ccc(/C=C(\NC(=O)c2ccccc2)C(=O)NCCCN2CCOCC2)cc1 | -71.4
CCNCC(O)c1cccc(O)c1 (stereo not shown) | 20.8
COc1ccc2[nH]c(=O)c(CN(c3ccccc3)S(=O)(=O)c3ccccc3)cc2c1 | 11.2

Structure (SMILES) | hERG current change (%, negative = inhibition) at 10uM [%]
COc1cc(O)c(C(CCN2CCN(c3ccccc3)CC2)c2ccc3c(c2)OCO3)c(OC)c1 (stereo not shown) | -16.6
Cc1cccc(N2CCN(S(=O)(=O)c3c(C)[nH]c(C)c3C(=O)N3CCCC3)CC2C)c1 (stereo not shown) | -19.2
CCC(C)n1c(SCC(=O)Nc2cc(C(C)(C)C)nn2-c2ccccc2)nc2ccccc2c1=O (stereo not shown) | 3.57
CC#CC(=O)N1CCC(CCc2ccccc2)(C(=O)OCC)CC1 | -61.4
O=C(c1ccc([N+](=O)[O-])cc1)N1CCc2ccccc2C1 | -44.7
CC(=O)Cc1nsc(NC(=O)c2cccc(F)c2)n1 | 12.5
O=S(=O)(c1cccc2nonc12)N1CCN(c2ccccc2F)CC1 | 4.42
O=[N+]([O-])c1ccccc1S(=O)(=O)Oc1ccc(C(=S)N2CCOCC2)cc1 | -75
CCc1ccc(C(=O)N2CCN(c3ccc(NC(=O)c4cccnc4)cc3)CC2)cc1 | -71.3
Cl.OC(CN1CCCCC1)Cn1c(C(F)(F)F)nc2ccccc21 (stereo not shown) | 4.06
COc1ccccc1C(CC(N)=O)c1ccco1 (stereo not shown) | 10.1
CC(C)(C)n1cn[nH]c1=S | 22
O=C(CSc1nc(-c2ccco2)cc(C(F)(F)F)n1)N1CCN(Cc2ccccc2)CC1 | -58.8
O=C(Cc1ccccc1)N1CCN(S(=O)(=O)c2ccc([N+](=O)[O-])cc2)CC1 | -64
Cc1ccc(NCc2nnc(SCC(=O)Nc3cccc(O)c3)n2CC2CCCO2)c(C)c1 (stereo not shown) | -68.2
Cc1ccc(S(=O)(=O)N2CCOCC2)cc1NC(=O)c1cc([N+](=O)[O-])ccc1N1CCOCC1 | -67.7
CCCCNCCCOc1ccc(C)cc1Br.O=C(O)C(=O)O | -35
O=C(O)C(=O)O.OCCNCCCOc1ccc(Cl)cc1Br | -54.9
CCOC(=O)C1(CCc2ccccc2)CCN(Cc2ccc(C(=O)OC)cc2)CC1 | -91.8
O=C(c1ccc(-c2nc3ccccc3s2)o1)N1CCN(c2ccccc2O)CC1 | 11.6
CCn1c(SCC(=O)OC)nnc1C1CCCCC1 | 6.57
Cc1cc(C(=O)NNc2c(Cl)cccc2Cl)no1 | 3.46
